Data taken from ChEMBL document CHEMBL2218924, “A broad activity screen in support of a chemogenomic map for kinase signalling research and drug discovery” (Biochem J, 2013).

Key:
[1] = target: Insulin receptor (Homo sapiens) (UniProt P06213); conditions: at 10 µM
[2] = target: Insulin receptor (Homo sapiens) (UniProt P06213); conditions: at 1 µM
[3] = target: Insulin receptor (Homo sapiens) (UniProt P06213); conditions: at 10 µM; remark: listed apart in the source
[4] = target: Interleukin-1 receptor-associated kinase 1 (Homo sapiens) (UniProt P51617); conditions: at 1 µM
[5] = target: Interleukin-1 receptor-associated kinase 1 (Homo sapiens) (UniProt P51617); conditions: at 10 µM
[6] = target: T1, Interleukin-1 receptor-associated kinase 4 (Homo sapiens) (UniProt Q9NWZ3); conditions: at 1 µM
T1 sequence (whole entry): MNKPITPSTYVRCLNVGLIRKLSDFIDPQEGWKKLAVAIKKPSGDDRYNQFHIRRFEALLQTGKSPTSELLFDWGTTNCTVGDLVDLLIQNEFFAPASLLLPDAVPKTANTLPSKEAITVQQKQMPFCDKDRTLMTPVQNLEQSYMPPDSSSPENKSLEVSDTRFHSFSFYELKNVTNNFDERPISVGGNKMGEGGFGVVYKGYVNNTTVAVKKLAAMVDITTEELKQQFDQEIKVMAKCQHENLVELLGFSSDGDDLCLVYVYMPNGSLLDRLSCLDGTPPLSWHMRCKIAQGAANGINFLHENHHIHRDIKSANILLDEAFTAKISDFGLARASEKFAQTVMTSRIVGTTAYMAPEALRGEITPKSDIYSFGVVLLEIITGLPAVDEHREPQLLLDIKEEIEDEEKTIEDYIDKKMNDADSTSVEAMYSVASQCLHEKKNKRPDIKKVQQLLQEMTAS

[7] = target: T1, Interleukin-1 receptor-associated kinase 4 (Homo sapiens); conditions: at 10 µM
[8] = target: Insulin receptor-related protein (Homo sapiens) (UniProt P14616); conditions: at 1 µM
[9] = target: Insulin receptor-related protein (Homo sapiens) (UniProt P14616); conditions: at 10 µM
[10] = target: T2, Tyrosine-protein kinase ITK/TSK (Homo sapiens) (UniProt Q08881); conditions: at 1 µM
T2 sequence (whole entry): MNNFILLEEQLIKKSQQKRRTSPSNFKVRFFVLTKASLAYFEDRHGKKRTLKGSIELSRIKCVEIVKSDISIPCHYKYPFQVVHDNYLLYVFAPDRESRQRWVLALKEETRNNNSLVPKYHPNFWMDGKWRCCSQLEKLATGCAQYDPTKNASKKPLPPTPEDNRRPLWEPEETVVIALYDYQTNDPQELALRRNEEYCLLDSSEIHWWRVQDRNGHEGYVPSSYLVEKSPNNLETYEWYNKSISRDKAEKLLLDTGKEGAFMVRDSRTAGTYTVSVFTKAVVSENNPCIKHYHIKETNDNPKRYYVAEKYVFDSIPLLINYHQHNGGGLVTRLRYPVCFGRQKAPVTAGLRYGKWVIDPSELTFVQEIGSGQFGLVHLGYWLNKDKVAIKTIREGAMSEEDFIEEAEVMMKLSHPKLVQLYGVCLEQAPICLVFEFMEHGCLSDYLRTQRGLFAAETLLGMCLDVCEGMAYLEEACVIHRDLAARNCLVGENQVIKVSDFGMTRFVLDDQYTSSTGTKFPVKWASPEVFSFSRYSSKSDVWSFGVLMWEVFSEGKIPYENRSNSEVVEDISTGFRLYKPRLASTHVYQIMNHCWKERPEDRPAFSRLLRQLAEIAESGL

Sequence of Insulin receptor (Homo sapiens) (P06213 28-758 limits assumed): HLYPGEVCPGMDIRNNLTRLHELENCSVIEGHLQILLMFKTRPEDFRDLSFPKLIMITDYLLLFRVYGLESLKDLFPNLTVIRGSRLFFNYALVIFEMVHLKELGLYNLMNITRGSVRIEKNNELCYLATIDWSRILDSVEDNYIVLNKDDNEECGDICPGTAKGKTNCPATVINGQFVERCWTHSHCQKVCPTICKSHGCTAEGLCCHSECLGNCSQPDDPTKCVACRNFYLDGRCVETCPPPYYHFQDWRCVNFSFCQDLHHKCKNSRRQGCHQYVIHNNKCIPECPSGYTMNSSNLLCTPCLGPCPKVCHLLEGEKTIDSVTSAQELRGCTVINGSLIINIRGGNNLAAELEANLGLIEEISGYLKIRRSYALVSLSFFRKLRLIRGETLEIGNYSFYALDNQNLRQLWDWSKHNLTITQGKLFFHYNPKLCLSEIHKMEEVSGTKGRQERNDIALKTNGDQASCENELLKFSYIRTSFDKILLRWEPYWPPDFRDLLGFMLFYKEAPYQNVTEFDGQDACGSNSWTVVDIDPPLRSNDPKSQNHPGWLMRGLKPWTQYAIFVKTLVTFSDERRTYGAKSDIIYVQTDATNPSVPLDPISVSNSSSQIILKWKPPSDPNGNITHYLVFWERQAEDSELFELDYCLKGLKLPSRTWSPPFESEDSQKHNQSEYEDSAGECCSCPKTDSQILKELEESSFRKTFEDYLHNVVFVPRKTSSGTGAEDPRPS
Sequence of Insulin receptor (Homo sapiens) (P06213 763-1382 limits assumed): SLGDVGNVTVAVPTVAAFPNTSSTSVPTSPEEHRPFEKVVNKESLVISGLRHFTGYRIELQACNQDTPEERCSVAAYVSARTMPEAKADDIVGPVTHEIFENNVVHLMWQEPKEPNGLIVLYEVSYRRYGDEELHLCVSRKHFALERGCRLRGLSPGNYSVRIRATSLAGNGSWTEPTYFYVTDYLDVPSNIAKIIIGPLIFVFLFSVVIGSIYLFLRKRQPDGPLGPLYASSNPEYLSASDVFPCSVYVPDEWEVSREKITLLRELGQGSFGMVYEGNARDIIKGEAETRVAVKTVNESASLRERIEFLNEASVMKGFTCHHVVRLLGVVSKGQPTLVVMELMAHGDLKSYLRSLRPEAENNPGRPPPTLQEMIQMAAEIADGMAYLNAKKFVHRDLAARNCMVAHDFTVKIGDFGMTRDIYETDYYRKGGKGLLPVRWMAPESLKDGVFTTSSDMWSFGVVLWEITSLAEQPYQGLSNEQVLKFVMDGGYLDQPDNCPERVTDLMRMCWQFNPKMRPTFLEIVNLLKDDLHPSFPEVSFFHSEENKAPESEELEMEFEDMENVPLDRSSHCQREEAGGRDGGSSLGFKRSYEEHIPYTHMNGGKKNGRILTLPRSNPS
Sequence of Interleukin-1 receptor-associated kinase 1 (Homo sapiens) (P51617 whole entry, looked up): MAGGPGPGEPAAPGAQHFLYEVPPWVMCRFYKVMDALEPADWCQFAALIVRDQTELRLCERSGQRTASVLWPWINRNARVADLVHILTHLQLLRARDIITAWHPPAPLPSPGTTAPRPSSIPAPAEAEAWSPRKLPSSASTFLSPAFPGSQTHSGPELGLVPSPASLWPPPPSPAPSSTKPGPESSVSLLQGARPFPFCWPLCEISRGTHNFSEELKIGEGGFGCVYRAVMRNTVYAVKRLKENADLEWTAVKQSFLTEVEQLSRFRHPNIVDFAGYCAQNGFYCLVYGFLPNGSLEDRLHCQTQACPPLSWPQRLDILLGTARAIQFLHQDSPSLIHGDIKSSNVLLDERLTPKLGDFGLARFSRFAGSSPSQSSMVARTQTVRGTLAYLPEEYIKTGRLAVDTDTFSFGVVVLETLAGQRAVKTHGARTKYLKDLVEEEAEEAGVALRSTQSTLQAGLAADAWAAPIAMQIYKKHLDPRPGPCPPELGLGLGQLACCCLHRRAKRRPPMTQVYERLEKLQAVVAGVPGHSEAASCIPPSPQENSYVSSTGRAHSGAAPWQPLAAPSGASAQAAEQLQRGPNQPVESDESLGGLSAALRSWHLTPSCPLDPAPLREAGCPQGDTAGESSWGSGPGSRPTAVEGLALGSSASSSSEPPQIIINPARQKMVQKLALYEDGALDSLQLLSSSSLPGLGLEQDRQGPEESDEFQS
Sequence of Insulin receptor-related protein (Homo sapiens) (P14616 27-742 limits assumed): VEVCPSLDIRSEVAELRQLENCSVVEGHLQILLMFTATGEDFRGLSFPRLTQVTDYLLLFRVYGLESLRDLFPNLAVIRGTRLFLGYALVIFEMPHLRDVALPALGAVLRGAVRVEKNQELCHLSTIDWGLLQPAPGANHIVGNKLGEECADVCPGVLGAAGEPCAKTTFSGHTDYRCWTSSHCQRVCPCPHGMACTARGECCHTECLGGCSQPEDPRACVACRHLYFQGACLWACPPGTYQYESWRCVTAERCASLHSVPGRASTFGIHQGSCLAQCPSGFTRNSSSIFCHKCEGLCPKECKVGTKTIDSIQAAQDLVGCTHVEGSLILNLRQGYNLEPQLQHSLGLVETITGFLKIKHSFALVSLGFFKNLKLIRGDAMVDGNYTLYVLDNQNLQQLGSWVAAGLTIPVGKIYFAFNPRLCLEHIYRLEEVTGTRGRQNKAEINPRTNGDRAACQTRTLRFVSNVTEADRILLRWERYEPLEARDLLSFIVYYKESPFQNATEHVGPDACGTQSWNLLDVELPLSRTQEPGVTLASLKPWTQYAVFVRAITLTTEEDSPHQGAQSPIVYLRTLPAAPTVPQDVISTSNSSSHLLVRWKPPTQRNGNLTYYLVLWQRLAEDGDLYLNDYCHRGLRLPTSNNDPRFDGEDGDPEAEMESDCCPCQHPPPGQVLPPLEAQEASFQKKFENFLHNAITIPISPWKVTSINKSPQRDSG
Sequence of Insulin receptor-related protein (Homo sapiens) (P14616 747-1297 limits assumed): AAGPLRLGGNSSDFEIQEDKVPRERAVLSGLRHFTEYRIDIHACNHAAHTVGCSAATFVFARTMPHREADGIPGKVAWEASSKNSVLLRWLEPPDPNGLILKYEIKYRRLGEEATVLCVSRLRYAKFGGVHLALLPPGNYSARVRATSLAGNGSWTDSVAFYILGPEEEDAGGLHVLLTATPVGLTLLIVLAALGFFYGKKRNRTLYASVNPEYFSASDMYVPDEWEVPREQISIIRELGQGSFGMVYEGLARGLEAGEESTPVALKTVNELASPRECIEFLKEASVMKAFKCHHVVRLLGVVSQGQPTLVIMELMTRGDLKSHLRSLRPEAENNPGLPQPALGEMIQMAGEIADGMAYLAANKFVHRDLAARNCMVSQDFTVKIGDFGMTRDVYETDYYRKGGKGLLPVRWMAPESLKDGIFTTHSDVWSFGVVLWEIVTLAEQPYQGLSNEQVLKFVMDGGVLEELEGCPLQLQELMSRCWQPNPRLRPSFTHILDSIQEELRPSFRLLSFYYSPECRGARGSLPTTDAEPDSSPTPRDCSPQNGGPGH

SMILES | residual activity [1] [%] | residual activity [2] [%] | residual activity [3] [%] | residual activity [4] [%] | residual activity [5] [%] | residual activity [6] [%] | residual activity [7] [%] | residual activity [8] [%] | residual activity [9] [%] | residual activity [10] [%]
CC[n+]1c(/C=C/N(C)c2ccccc2)n(-c2ccccc2)c2ccc(-c3nc4ccccc4s3)cc21 | 86 | 100 | 92 | 96 | 92 | 113 | 78 | 111 | 87 | 101
CC(C)n1cnc2c(NCc3ccccc3)nc(NCCCO)nc21 | 70 | 99 | 75 | 105 | 106 | 93 | 76 | 106 | 84 | 105
Cn1nc2c3c(cccc31)C(=O)c1ccccc1-2 | 74 | 81 | 63 | 90 | 87 | 76 | 47 | 103 | 89 | 100
Cc1cccc(-c2[nH]c(C(C)(C)C)nc2-c2ccc3c(c2)OCO3)n1 | 89 | – | – | 87 | 75 | – | – | 104 | 88 | 96
N#CCCc1ccc2c(c1)-c1[nH]c3ccc([N+](=O)[O-])cc3c1CC(=O)N2 | – | – | 76 | 45 | 20 | 62 | 28 | 100 | 81 | 81
Oc1ccc(Nc2nc(-c3ccc(Cl)cc3)cs2)cc1 | 133 | 108 | 103 | 100 | 111 | 108 | 97 | 115 | 85 | 104
COc1ccc(S(=O)(=O)N(CCO)c2ccccc2CN(C)C/C=C/c2ccc(Cl)cc2)cc1 | 114 | 100 | 90 | 99 | 106 | 81 | 75 | 117 | 90 | 99
Nc1nc(Nc2ccc(S(N)(=O)=O)cc2)nn1C(=S)Nc1c(F)cccc1F | – | – | – | 8 | 16 | 8 | 0 | – | – | 44
COc1cc2ncc(-c3ccccc3)nc2cc1OC | – | – | – | – | – | – | – | 137 | 80 | –
O=C1c2ccccc2-[n+]2ccc3c([nH]c4ccccc43)c21 | 93 | 101 | 86 | 106 | – | 79 | 78 | 101 | 92 | 96
COc1cc2ncnc(Nc3ccc(NC(=O)c4ccccc4)cc3)c2cc1OC | 92 | 105 | – | 100 | 99 | – | 97 | – | 79 | –
CCOc1cc2ncnc(Nc3cccc(Br)c3)c2cc1OCC | 144 | 100 | 92 | 79 | 28 | 49 | 18 | 126 | 85 | 94
COc1cc2ncnc(Nc3ccc(Oc4ccccc4)cc3)c2cc1OC | 98 | 93 | 91 | 87 | 79 | 98 | 79 | 82 | 81 | 86
CC(=O)c1ccc(N2CCOCC2)cc1O | 81 | 104 | 97 | 105 | 95 | 95 | 98 | – | – | 97
CC#CC(=O)Nc1cc2c(Nc3ccc(F)c(Cl)c3)ncnc2cn1 | 85 | 103 | 98 | 94 | 73 | 103 | 98 | 127 | 86 | 100
O=c1cc(-c2cccc3c2Sc2ccccc2S3)oc(N2CCOCC2)c1 | 136 | 98 | 99 | 102 | – | 100 | 98 | 119 | 96 | 105
CO[C@H]1[C@@H](OC)C[C@H](C)[C@@H](OC)C2=CC(=O)C=C(NC(=O)/C(C)=C/C=C/[C@H](OC)[C@@H](OC(N)=O)/C(C)=C/[C@@H]1C)C2=O | 117 | 100 | 112 | 106 | 94 | 107 | 99 | 133 | 79 | 106
CNc1cc2c(Nc3cccc(Br)c3)ncnc2cn1 | 48 | 96 | 103 | 95 | 75 | 96 | 61 | 135 | 71 | 104
O=C1NC(=O)c2cc(Nc3ccc(F)cc3)c(Nc3ccc(F)cc3)cc21 | 103 | 94 | 85 | 83 | 63 | 99 | 110 | 122 | 83 | 110
